Measurements as given in PubChem BioAssay AID2284358 (EPA ToxCast).
Inconclusive results are not listed. Activity calls are given as the source filed them. Rule for the calls: active = hit-call score of the fitted dose curve at least 0.9, where 1 is the maximum; inconclusive = response in the unintended direction; inactive = score below 0.9.

target: zebrafish Retinoid X Receptor beta (RXRb), rxrba (gene 30530) (UniProt Q7SYN5); assay: ATG_zfRXRb_EcoTox2: Attagene TRANS-FACTORIAL EcoTox-2 HepG2 Assay for zebrafish Retinoid X Receptor beta (RXRb)
Procedure: ATG_EcoTox2 is a cell-based, multiplexed assay created by modifying the existing Attagene TRANS-FACTORIAL system to include a panel of nuclear receptors from some or all the following species: human (Homo sapiens), african clawed frog (Xenopus laevis), rainbow trout (Oncorhynchus mykiss), japanese medaka (Oryzias latipes), and zebrafish (Danio rerio). The ECOTOX2-FACTORIAL format uses HepG2, a human liver cell line, with measurements taken at 24 hours after chemical dosing in a 24-well plate. ATG_zfRXRb_EcoTox2 is one of 29 assay components calculated in the ATG_EcoTox2 assay. It is designed to make measurements of mRNA induction, a form of inducible reporter, as detected with fluorescence intensity signals by Reverse transcription polymerase chain reaction (RT-PCR) and Capillary electrophoresis technology.The assay endpoint ATG_zfRXRb_EcoTox2 was analyzed in the positive analysis fitting direction relative to DMSO as the negative control and baseline of activity. Using a type of inducible reporter, measures of mRNA for gain-of-signal activity can be used to understand the reporter gene at the transcription factor-level as they relate to the gene RXRb. Furthermore, this assay endpoint can be referred to as a primary readout, because this assay has produced multiple assay endpoints where this one serves a reporter gene function. […]
Human liver HepG2 cells are transiently transfected with multiple reporter transcription units (MRTUs) in 6-well plates using FuGene 6 reagent (Roche; 3 ml FuGene/1 mg DNA). […] A major difference between the CIS and TRANS system is that in CIS activities of endogenous TFs are measured, whereas the TRANS assay evaluates changes in activities of exogenous, chimeric NR-Gal4 proteins. […] The fragments were purified using Qiaquick PCR columns (Qiagen), analyzed on an ABI 3130xL genetic analyzer (Applied Biosystems) with peak positions identified by using a set of X-rhodamine (ROX)-labeled MapMarker1000 molecular weight standards (BioVentures). […]

zebrafish Retinoid X Receptor beta (RXRb), rxrba (gene 30530), sequence (Q7SYN5 whole entry, looked up): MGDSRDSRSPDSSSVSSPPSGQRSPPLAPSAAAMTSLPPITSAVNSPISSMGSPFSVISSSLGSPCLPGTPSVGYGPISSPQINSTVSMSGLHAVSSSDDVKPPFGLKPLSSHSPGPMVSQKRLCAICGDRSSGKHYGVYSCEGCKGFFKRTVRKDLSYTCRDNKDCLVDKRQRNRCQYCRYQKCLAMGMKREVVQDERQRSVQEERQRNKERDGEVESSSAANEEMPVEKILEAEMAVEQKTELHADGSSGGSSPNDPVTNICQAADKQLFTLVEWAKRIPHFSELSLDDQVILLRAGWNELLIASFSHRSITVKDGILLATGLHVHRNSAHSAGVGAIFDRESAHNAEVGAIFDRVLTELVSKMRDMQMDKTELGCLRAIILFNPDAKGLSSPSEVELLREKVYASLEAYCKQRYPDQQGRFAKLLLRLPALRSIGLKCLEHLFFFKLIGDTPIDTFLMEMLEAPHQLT

Structure (SMILES) | AC50 | outcome
[Cl][Sn]([c]1ccccc1)([c]1ccccc1)[c]1ccccc1 | 0.0952 µM (active) | 
O=P(Oc1ccccc1)(Oc1ccccc1)Oc1ccccc1 |  | inactive
O=S(=O)(O)C(F)(F)C(F)(F)C(F)(F)C(F)(F)C(F)(F)C(F)(F)F |  | inactive
